Test results published in PubChem BioAssay AID686978 (National Center for Advancing Translational Sciences (NCATS), 2013).
Hit rate of the full screen: of about 420,000 compounds, about 64,000 (15%) were called active. Roughly 27% stayed inconclusive and do not appear here. These entries were drawn from the full list. Unmarked numbers belong to inactive results. Calls come from the whole dose curve; as a rule, active = well fitted inhibition curve with a large enough effect; inconclusive = small, poorly fitted or top-dose-only effect; inactive = flat fitted curve, though single readings scatter.

test: qHTS for Inhibitors of human tyrosyl-DNA phosphodiesterase 1 (TDP1): qHTS in cells in absence of CPT; conditions: DT40 Tdp1-/- hTDP1 cells, no CPT, ATP luminescence, 48 h; activity change, negative = growth inhibition: at 46.2 µM (top of the series); note: nearly all actives have a fitted effect of over 55% in size
Summary of the method: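 Compound effects on proliferation are scored in DT40 Tdp1-/-;hTDP1 cells in the absence of CPT. ATP levels (CellTiter-Glo luminescence) are recorded after a ≥48 hr, 37 °C incubation.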
% is set by controls: 0 for no effect and ±100 for the full control effect; potency is the fitted concentration of half-maximal effect.

SMILES	activity change, negative = growth inhibition	Potency
Cc1ccc(-c2cc(C(=O)Nc3nn[nH]n3)c3ccccc3n2)c(C)c1	1.44%	–
O=C(COc1ccc([N+](=O)[O-])cc1)Nc1cccc(C(=O)Nc2ccccc2C(=O)O)c1	10.7%	–
O=S(=O)(c1cccc(-c2cn3ccccc3n2)c1)N1CCCC1	-13.3%	–
OC(c1ccccc1)(c1ccccc1)C1CCN(CCCOc2ccccc2)CC1	–	16.4 µM (active)
Cc1cc(C)cc(NC(=O)NC2CCCCCCC2)c1	3.43%	–
COc1ccc(/C(O)=C2/C(=O)C(=O)N(CC3CCCO3)C2c2ccc(OC)c(OC)c2)cc1 (stereo unspecified)	5.95%	–
Cc1ccc(N2CC(NC(=O)Cc3cccs3)CC2=O)cc1 (stereo unspecified)	-1.33%	–
O=C(NCCCN1CCOCC1)C1CCCN(S(=O)(=O)N2CCCCC2)C1 (stereo unspecified)	32.6%	–
CCOc1ccc(S(=O)(=O)N2CCCCCC2)c2ccccc12	-29.8%	–
COc1ccc(Cn2c(=O)cc(C)[nH]c2=S)cc1	12%	–
CCOc1ccc(C(=O)Nc2nccs2)cc1[N+](=O)[O-]	0.0318%	–
CCCS(=O)(=O)Nc1cccc(-c2cn3ccsc3n2)c1	–	25.9 µM (active)
CCOC(=O)C1CCCN(C(=O)c2cccc(S(=O)(=O)N3CCOCC3)c2)C1 (stereo unspecified)	-11%	–
O=S(=O)(NC1CCCCC1N1CCC(O)CC1)c1ccc(Cl)cc1 (stereo unspecified)	16.4%	–
O=C(c1cccnc1)N1CCN(S(=O)(=O)c2cccs2)CC1	15.6%	–
CC1CCN(C(NC(=O)c2ccco2)C(=O)c2ccccc2)CC1 (stereo unspecified)	-16.8%	–
O=C(Nc1nnc(Cc2ccc(Cl)cc2)s1)c1ccncc1	-9.95%	–
O=C(CN1C(=O)NC(Cc2c[nH]c3ccccc23)C1=O)Nc1ccccc1C(F)(F)F (stereo unspecified)	-3.58%	–
Cc1cccc(C)c1NC(=O)CNC(=O)c1c(C)nn(-c2ccccc2)c1C	-7.42%	–
Cc1ccc(NC(=O)Cn2c(C)csc2=O)cc1	-14.9%	–
COc1cc2nc(NCC(C)c3ccccc3)n3nc(-c4ccccc4)nc3c2cc1OC (stereo unspecified)	–	13 µM (active)
COc1ccccc1N(C)C(=O)c1cc(S(=O)(=O)N2CCc3ccccc32)cn1C	–	25.9 µM (active)
CC(C)NS(=O)(=O)c1ccc(OCC(=O)Nc2ccc3c(c2)OCCO3)cc1	-0.099%	–
COc1ccc(N2C(=O)C(Cc3ccccc3)NC2=S)cc1 (stereo unspecified)	1.43%	–
C/C(=N/OC(=O)c1cccc(C(F)(F)F)c1)c1cnccn1	0.852%	–
Fc1ccc(-c2nnc(CSc3nnc(-c4ccc5c(c4)OCO5)o3)o2)cc1	0.842%	–

SMILES	activity change, negative = growth inhibition	Potency
CCN(CC)c1ccc(NC(=O)c2ccc(Cl)nc2)cc1	–	2.59 µM (active)
CC(C)NC(=O)N1CCCC2(CCN(C(=O)c3cccn3C)CC2)C1	1.59%	–
CCCc1cc(=O)[nH]c(SCC(=O)c2c(N)n(CC(C)C)c(=O)n(C)c2=O)n1	-20.6%	–
CCCCCN(C(=O)CCC(=O)OCC(=O)NC1CCC(C)CC1)c1c(N)n(CCCC)c(=O)[nH]c1=O (stereo unspecified)	-10.5%	–
CCOC(=O)CCP(=O)(O)C(O)(c1ccccc1)c1ccccc1	-9.03%	–
O=C1NC[C@@H](Cc2ccc(O)cc2)N(CCc2cccc(F)c2)C1=O	-8.23%	–
N#Cc1cccc(-c2nc3cnc(N4CCNCC4)nc3n(C3CC3)c2=O)c1	–	3.66 µM (active)
Cc1csc(-c2nc3ccccc3n2C)n1	–	18.8 µM (active)
CC(=O)NCC(=O)N(C)C(C(=O)Nc1ccc2c(c1)OCCO2)c1ccccc1 (stereo unspecified)	-10.1%	–
Cc1cc2nc(-c3ccc(Cl)cc3)c(Cc3cccc(F)c3)n2c(C)c1Br	–	23.1 µM (active)
CCN1CCC(O)(/C=C/c2ccc(C)cc2)C(C(=O)/C=C/c2ccc(C)cc2)C1 (stereo unspecified)	–	4.61 µM (active)
CCOc1ccc(S(=O)(=O)Nc2nccs2)cc1	-9.33%	–
COc1ccc(-c2nc(SCC(=O)N3CCOCC3)n[nH]2)cc1	9.09%	–
COc1ccc(C(=O)CSc2nccc(=O)[nH]2)cc1	-14.2%	–
Cc1nc2ccc(S(=O)(=O)NCC(=O)O)cc2s1	-26.2%	–
COc1ccc(Cl)cc1N(CC(=O)N1CCCCC1)S(C)(=O)=O	-8.52%	–
O=C(CN1CCN(Cc2ccccc2)CC1)NC(c1ccccc1)c1ccccc1	–	23.1 µM (active)
CCC1=C(OC(=O)N(CC)CC)N2C(=O)OC(=NCC3CC3)[C@]2(C)[C@H]2C1=CC[C@H]1C(=O)N(CC(=O)OC)C(=O)[C@H]12	-5.13%	–
CN(C(=O)COc1ccccc1)c1nnc(-c2ccncc2)s1	-10.3%	–
Nc1ccc(C(=O)OCC(=O)NC2CCS(=O)(=O)C2)cc1[N+](=O)[O-] (stereo unspecified)	33.8%	–
O=C(Nc1ccccc1)/C(=C/c1ccc([N+](=O)[O-])cc1)NC(=O)c1ccccc1	-20.7%	–
COc1ccc(-c2nc(N)sc2C2(O)C(=O)Nc3c(Br)cc(F)cc32)cc1OC (stereo unspecified)	-1.91%	–
CCOc1ccc(NS(=O)(=O)c2ccc(C(=O)NCC(c3ccccc3OC)N3CCCC3)cc2)cc1 (stereo unspecified)	–	18.4 µM (active)
Cc1ccccc1-c1nnn(CC(=O)c2ccc(S(=O)(=O)N3CCCC3)cc2)n1	-26.4%	–
COc1ccccc1CNC(=O)Cn1cc2c(n1)CCCC2	6.11%	–
